Only a selection was taken, and hits are over-represented in it overall.
Shiga toxin inh – blocks Shiga toxin action in Vero cells; actives 9.2% (n = 290,000); Vero cells, Shiga toxin protein synthesis inhibition reporter; inhibition, % at 38.7 µM; AID 2315; in the data active means inhibition mostly above about 28%, no sharp cut-off; inactive means mostly below about 43%
Giardia FBPA inh – inhibitors of Giardia lamblia fructose-1,6-bisphosphate aldolase; actives 0.71% (n = 290,000); Potency, µM (titrated, usually from 59.6 µM), hits mostly inhibitors; A8B2U2; AID 2451; purified Giardia FBPA; further: nearly all actives have a fitted effect of over 55% in size
Target sequence (A8B2U2 whole entry, looked up): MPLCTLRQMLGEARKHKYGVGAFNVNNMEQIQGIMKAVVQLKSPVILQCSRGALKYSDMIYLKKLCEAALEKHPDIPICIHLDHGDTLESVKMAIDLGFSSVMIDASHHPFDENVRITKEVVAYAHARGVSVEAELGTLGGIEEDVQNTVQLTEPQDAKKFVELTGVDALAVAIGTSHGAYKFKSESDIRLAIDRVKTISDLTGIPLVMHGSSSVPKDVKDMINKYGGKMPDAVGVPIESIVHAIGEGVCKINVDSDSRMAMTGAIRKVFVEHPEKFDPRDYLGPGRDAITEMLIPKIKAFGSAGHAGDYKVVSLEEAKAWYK
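Giardia FBPA (40 nM reagent) was preincubated 10 min at RT with compound (up to 57.5 uM final), then substrate plus GAPDH/TPI/NAD/arsenate coupling system with diaphorase/resazurin was added; resorufin fluorescence (525/598 nm) was read after 20 min.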
LmPK inhibitor – LmPK (Leishmania mexicana) enzyme inhibition | actives 0.37% (n = 290,000) | Q27686 | AID 1721 | Potency, µM (series often up to 57.5 µM), hits mostly inhibitors | purified LmPK, Kinase-Glo ATP luminescence, 1 h
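Purified LmPK (0.1 nM) converted ADP (0.1 mM) to ATP with PEP (0.5 mM) in imidazole buffer pH 7.2 with KCl and MgCl2, 1 h at room temperature. ATP was read by Kinase-Glo luminescence; data normalized to uninhibited and no-enzyme controls.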
Sm TGR inh – inhibitors of Schistosoma mansoni thioredoxin glutathione reductase | Q962Y6 | purified TGR, DTNB reduction, TNB absorbance 405 nm | Potency, µM (top dose mostly 114 µM), hits mostly inhibitors | actives 3% (n = 360,000) | AID 485364; further: nearly all actives have a fitted effect of over 60% in size
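TGR 20 nM + NADPH 100 uM (dispensed conc.), cpd preinc 15 min RT; start with NADPH (500 uM addition) then DTNB (15 mM addition). Kinetic TNB absorbance, 405 nm filter. Four-parameter Hill fit across titration.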
Cycloheximide cs – counter-screen hit for Shiga toxin inhibitors, cycloheximide; max response, %; cell reporter, cycloheximide protein synthesis inhibition counterscreen; actives 12% (n = 300,000); in the data active means max response mostly above about 13%, no sharp cut-off; inactive means mostly below about 14%; further: read at 38.3 µM for the half of the compounds with a filed dose
TbPYK inhibitor – inhibitors of Trypanosoma brucei pyruvate kinase. Q57TT1. TbPYK enzyme, Kinase-Glo Plus ATP luminescence, 45 min. Potency, µM (series often up to 76.8 µM), most hits filed as inhibitors. actives 0.12% (n = 410,000). AID 624173; further: nearly all actives have a fitted effect of over 50% in size
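Enzyme and substrate buffer are dispensed first and compound is pin-transferred. ADP at 130 uM final then starts the reaction, which runs 45 min at room temperature. Detection reagent is added for 10 min before luminescence is imaged.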
Hits are given with their value; – = inactive; ? = inconclusive; · = not tested or not shown; + = active, no number; [ ] = dose if it differs, or a comment. Unless noted, the call rests on the fitted dose curve; in most records, active means well fitted curve in the direction sought with a large enough effect; inconclusive means small, poorly fitted or top-dose-only effect, or another doubt; inactive means no such curve, though single readings can be large; an effect the other way counts as inactive or inconclusive.

SMILES	Shiga toxin inh	Giardia FBPA inh	LmPK inhibitor	Sm TGR inh	Cycloheximide cs	TbPYK inhibitor
COC(=O)N/N=C/c1cc(C)n(-c2ccc(Br)cc2)c1C	–	–	–	–	–	–
CCOC(=O)CN1C(=O)N[C@@H](c2cccc(C(F)(F)F)c2)[C@H](C(=O)OC)[C@H]1C	·	–[12.9 µM]	–[11.5 µM]	·	·	·
CC(C)(C)n1ncc2c(=O)n(CC(=O)c3ccccc3)cnc21	81	–	–	?	56	–
CN1CCc2nc(SCC(=O)Nc3ccc(F)cc3)c(C#N)cc2C1	–	–	–	28.2µM	–	·
COc1cccc(-c2nccc(NCc3cccc(C)c3)n2)c1	·	–	·	·	·	·
COc1cc(/C=C(/C(=O)c2cccs2)c2nc3ccccc3[nH]2)cc(OC)c1O	91	?	–	35µM	24	–
O=C(O)c1cc(-c2ccco2)nc2ccccc12	–	?	–	?	–	?
CC(OC(=O)CN1C(=O)c2ccccc2C1=O)C(=O)NC1CCCCC1C (stereo not given)	·	·	·	–	·	–
Cc1nc(-c2ccc(NC(=O)c3ccccc3Br)cc2)cs1	57.3	–	–	–	54.6	–
O=C(O)C/C=C(\NC(=O)OCc1ccccc1)C(=O)OCc1ccccc1	–	–	–[11.5 µM]	16µM	–	–
COc1ccc(CCNC(=O)c2noc(C)c2[N+](=O)[O-])cc1OC	–	–	–	35µM	–	–
O=C1/C(=C/c2cccc(F)c2)Oc2cc(O)ccc21	40	–	–	–	22	–
COc1ccc(OC(=O)NCCc2ccccc2)cc1	61.7	–	–	–	33.2	–
Cc1ccc(-c2nnc(CSc3nnc(C)s3)o2)cc1	–	–	–	–	33	–
COc1ccc(C)c2sc(N(Cc3cccnc3)C(=O)C3CCCCC3)nc12	·	·	·	–	·	–[15.4 µM]
CCOC(=O)Cc1csc(NC(=O)/C=C/c2ccco2)n1	59	–	–	11µM	25	–
OCCN=c1cc(-c2ccccc2)oc2ccc(Cl)cc12	190	·	–	–	52	–
COc1ccc(/C=C/C(=O)NCCOc2ccccc2OC)cc1	–	–	–	–	–	–
O=C(CSCc1ccc(F)cc1)NC1CCCC1	37	–	–	–	26	–
Cc1ccc(-n2c(C)cc(/C=C3\SC(=O)NC3=O)c2C)cc1	83.3	–	–	–	31.9	–
O=C(O)c1cccc(S(=O)(=O)N2CCN(C(c3ccccc3)c3ccccc3)CC2)c1	–	–	–	–	–	–
O=C(CCc1nnc(-c2ccc3c(c2)OCO3)o1)N(Cc1ccncc1)CC1CCCO1 (stereo not given)	–	–	–	–	–	–
O=C1CN(S(=O)(=O)c2c(F)cccc2F)CCN1S(=O)(=O)c1ccc2c(c1)OCCO2	–	·	·	·	–	·
Clc1cc(Cl)cc(Nc2ncnc(-n3cccc3)n2)c1	–	–	–	–	–	–
COc1ccc(C(=O)NCc2ccc3c(c2)CCN3C(C)=O)c(OC)c1	·	·	·	–	·	–
SMILES	Shiga toxin inh	Giardia FBPA inh	LmPK inhibitor	Sm TGR inh	Cycloheximide cs	TbPYK inhibitor
Cc1ccc2oc3c(c(=O)c2c1)C(c1ccc(O)cc1)N(c1nc(C)c(C)s1)C3=O (stereo not given)	·	·	·	–	·	–
CCc1cc2c(=O)n(-c3ccccc3)cnc2s1	105	–	–	–	53	–
Cc1c(NC(=O)c2ccc(NS(=O)(=O)c3cccc([N+](=O)[O-])c3)cc2)c(=O)n(-c2ccccc2)n1C	·	·	·	·	·	–
O=C(NCc1ccncc1)c1ccc2nc(Cc3ccccc3F)oc2c1	–	·	–	–	16	–
CCc1nc(-c2ccc(-c3ccc(OC)cc3)nc2OC)no1	+	–	–	–	40	–
CCOC(=O)/C(C)=N/NC(C)=O	·	–	·	·	·	·
CCC(CC)C(=O)c1c[nH]c(C(=O)N2CCN(c3ccccc3)CC2)c1	–	–	–	·	–	–
COc1ccc(OC)c(N(CC(=O)NCc2ccccc2)S(=O)(=O)c2ccc(OC)c(OC)c2)c1	–	·	–	25.1µM	–	–
COCC(=O)n1nc(NCc2ccc(OC)cc2)nc1NCc1ccc(OC)cc1	–	–	–	–	–	?
COc1ccc(-c2ccc(-c3noc(-c4cc(OC)cc(OC)c4)n3)c(OC)n2)cc1	·	·	·	–	·	–
CN(C)C1CCN(Cc2cc(COCc3ccccc3)c3cccnc3c2O)C1 (stereo not given)	·	·	·	14.1µM	·	–
COc1cc(/C=C/C(=O)NCc2ccccn2)cc(OC)c1OC	–	–	–	–	–	–
COc1cccc(OCC(=O)NNC(=O)C(=O)Nc2cccc(C)c2)c1	–	·	–	–	28.4	–
CN(C)CCN(C(=O)CN1C(=O)c2ccccc2C1=O)c1nc2cc3c(cc2s1)OCO3	–	–	–	–	27	–
Cc1ccc(Nc2nc(N)nc(-c3oc4ccccc4c3C)n2)cc1	46.0	–	–	–	23.0	–
COc1ccc(-n2ncc3c(N(C)C4CCCCC4)ncnc32)cc1	74	–	–	–	45	–
Cc1ccc2nc(-c3ccc(N4C(=NC(=O)CCC(=O)O)SC5CS(=O)(=O)CC54)cc3)sc2c1 (stereo not given)	124	–	–	–	37	–
COc1ccc2oc(C(=O)OCC(=O)Nc3ccc(C(=O)N(C)C)cc3)c(C)c2c1	–	–	–	–	17	–
CN1C(=O)/C(=C/c2cc(C(C)(C)C)c(O)c(C(C)(C)C)c2)NC1=S	–	–	–	1µM	–	–
COc1cccc(N2CC(NC(=O)CCCc3ccccc3)CC2=O)c1 (stereo not given)	·	·	·	–	·	–
Cc1ccc(CCNC(=O)c2cc3cc4cc(C)ccc4nc3s2)cc1	·	·	·	–	·	–
COc1ccc(-c2cc(=Nc3c(C)n(C)n(-c4ccccc4)c3=O)c3ccccc3o2)cc1	48	–	–	?	41	–
CCN(c1ccccc1)S(=O)(=O)c1nnc(NC(=O)c2ccccc2OC)s1	–	?	–	–	–	–
CCc1ccc(CNC(=O)c2cccc(-n3cnc4cccnc43)c2C)cc1	·	·	·	–	·	–[15.4 µM]
Cc1ccc(CNC(=O)c2ccc(CSCc3ccc(Cl)cc3)o2)cc1	·	·	·	40µM	·	–
SMILES	Shiga toxin inh	Giardia FBPA inh	LmPK inhibitor	Sm TGR inh	Cycloheximide cs	TbPYK inhibitor
O=C(CCl)N(c1ccccc1)c1c[nH]c2ccccc12	–	–	–	3.2µM	–	–
COc1ccccc1N1CCN(/N=C\c2ccccc2)CC1	·	–	–	–	57	–
CCOC(=O)c1c(C)[nH]c(C)c1C(=O)COC(=O)/C=C/c1ccc(OC)cc1	·	·	·	–	·	–
COc1cccc(-c2nnn(CC(C)=O)n2)c1	+	–	–	–	53	–
COc1ccc(-c2nc(N)ncc2-c2ccccc2OC)c(O)c1	–	–	–	–	–	–
CCC(=O)N1CCc2cc(CNS(=O)(=O)c3ccccc3F)ccc21	·	·	·	–	·	–
Cc1ccc2c(c1)cc1c(=O)n(CC(=O)N3CCCCC3)nc(C)n12	·	·	·	–	·	–
Cc1nn2c(NCc3ccccn3)c3c(nc2c1-c1ccccc1)CCC3	–	–	–	25µM	–	–
COc1cccc(NC(=O)/C=C\c2ccc(Cl)cc2)c1	·	–	·	·	·	·
O=C(NC1CCCCC1)c1cc(-c2ccc(Cl)cc2)on1	–	–	–	–	–	–

Assay outcomes from PubChem BioAssay.
